High-throughput results as filed in PubChem.
Shown are actives, neighbours in structure and some others; about 5.3% of the full set was active somewhere.
15-hLO-2 inh – inhibitors of human 15-lipoxygenase 2 (ALOX15B). Potency, µM (titrated, usually from 57.1 µM), without a hit: at the top dose activity change, negative = inhibition, hits mostly inhibitors. purified 15hLO-2, xylenol orange hydroperoxide absorbance. AID 881. 110,000 tested, 0.56% active; also: potency is read from the fitted curve at half-maximal effect; nearly all actives have a fitted effect of over 60% in size
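Purified human 15hLO-2 (50 nM) preincubated 15 min with compound, then 45 uM arachidonic acid for 90 min at RT in 25 mM Hepes pH 7.5, 0.01% Triton X-100. Hydroperoxide detected by Fe-xylenol orange; 573/405 nm absorbance ratio.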
IMPase Li cell – membrane-permeable IMPase blocker, potentiated with lithium; CHO-M1 cells, IP1 TR-FRET (IP-One), carbachol + lithium; Potency, µM (top dose mostly 59.4 µM), inactives show top-dose activity, negative = IMPase inhibition, hits mostly inhibitors; 210,000 tested, 0.35% active; AID 1457;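 also: IP1 builds up when IMPase is blocked and the TR-FRET signal falls; potency is read from the fitted curve at half-maximal effect; plate controls were basal vehicle for no effect and high inhibitor control for full effect; nearly all actives have a fitted effect of over 50% in size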
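CHO cells stably expressing M1 receptor (2000/well) were cultured 16–30 h, then exposed to compounds with a small lithium addition for 30 min at 37C. IP1 was measured by TR-FRET competition; AC50 from Hill fits.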
HPGD inh – blocks human HPGD enzyme activity | P15428 | purified HPGD, NADH fluorescence kinetic, PGE2 substrate | Potency, µM, for the others: top-dose activity change, negative = inhibition, hits mostly inhibitors | 150,000 tested, 4.3% active | AID 894; active = well fitted inhibition curve with a large enough effect, not every such curve was filed as active; inconclusive = small, poorly fitted or top-dose-only effect, or another doubt; inactive = no such curve, though single readings can be large or run the other way; also: potency is read from the fitted curve at half-maximal effect
Target sequence (P15428 whole entry, looked up): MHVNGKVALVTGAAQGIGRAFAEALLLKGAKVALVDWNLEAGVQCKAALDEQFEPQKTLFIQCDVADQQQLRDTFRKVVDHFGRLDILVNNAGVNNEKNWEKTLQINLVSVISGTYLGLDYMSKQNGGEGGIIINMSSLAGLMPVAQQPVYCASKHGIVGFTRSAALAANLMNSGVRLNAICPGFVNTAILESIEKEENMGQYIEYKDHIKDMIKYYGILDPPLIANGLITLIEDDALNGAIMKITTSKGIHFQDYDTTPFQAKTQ
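20 nM HPGD preincubated 15 min at room temperature with compound in 50 mM Tris-HCl pH 8, 0.01% Tween 20. Started with 1 mM NAD+ and 30 uM prostaglandin E2; NADH fluorescence (360/450 nm) read 5 times over 30-s intervals, last minus first.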
ALOX12 inhib – blocks human 12-lipoxygenase activity. purified 12-hLO, xylenol orange hydroperoxide absorbance. 150,000 tested, 0.12% active. Potency, µM (doses to about 57.1 µM), without a hit: at the top dose activity change, negative = inhibition, usual class: inhibitors. P18054; also: potency is read from the fitted curve at half-maximal effect; nearly all actives have a fitted effect of over 55% in size
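Purified human 12hLO (150 nM), preincubated 15 min with compound, then 40 uM arachidonic acid for 30 min, room temperature, Hepes pH 7.0 with 0.01% Triton X-100. Hydroperoxide detected by ferrous iron/xylenol orange; 573/405 nm absorbance ratio gives reaction progress.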
PNC inhibitor – blocks assembly of the perinucleolar compartment; PC3M PTB-GFP, PNC prevalence imaging, 16 h; hits give low values; activity change (PNC), negative = inhibition, % at 10 µM; 140,000 tested, 3.1% active; AID 2417;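 active = readout at or below -70, meaning at least 70% loss of cells showing the perinucleolar compartment, a nuclear body marking cancer cells; inconclusive = readout between -30 and a set limit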;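 also: plate controls were DMSO wells for no effect and camptothecin positive control wells for full effect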
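PC3M cells stably expressing PTB-GFP, 750–1000 cells/well, treated 16 h at 37 °C with compound (23 nl of library stock), in duplicate. After paraformaldehyde fixation and Hoechst stain, imaged at 20x; PNC prevalence scored by image analysis.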
IMPase cell inh – cell-permeable inhibitors of inositol monophosphatase (IMPase). P97697. CHO-M1 cells, IP1 accumulation, HTRF TR-FRET ratio. inhibition (IP1 accumulation), % at 46.1 µM. 120,000 tested, under 10 active. AID 901; active = well fitted curve in the direction sought with a large enough effect in the signal ratio, not every such curve was filed as active; inconclusive = small, poorly fitted or top-dose-only effect, or a change in a side signal; inactive = no such curve, though single readings can be large or run the other way; the % refers to the signal ratio;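 also: cells stimulated with carbachol in lithium chloride buffer; plate controls were DMSO basal wells for no effect and reference inhibitor wells for full effect; higher means more IMPase inhibition seen as more IP1 and lower FRET ratio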
Target sequence (P97697 whole entry, looked up): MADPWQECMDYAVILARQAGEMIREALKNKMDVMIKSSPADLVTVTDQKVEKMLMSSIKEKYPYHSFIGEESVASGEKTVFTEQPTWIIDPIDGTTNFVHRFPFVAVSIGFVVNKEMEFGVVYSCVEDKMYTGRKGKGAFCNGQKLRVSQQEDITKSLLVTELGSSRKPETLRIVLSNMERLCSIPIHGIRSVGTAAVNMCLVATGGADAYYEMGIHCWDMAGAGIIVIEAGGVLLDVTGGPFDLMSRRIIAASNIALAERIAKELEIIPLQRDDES
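The IP-One HTRF competitive assay in carbachol-stimulated CHO-M1 cells quantifies cellular IP1. Compounds spanned up to 46 uM final, and activity is expressed as AC50 from concentration-response fits of the ratio and donor data.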
* marks the source's active call; other numbers are inactive results; ? = inconclusive; . = no result given; [ ] = dose if it differs, or a comment. Unless noted, calls follow the shape of the dose curve; as a rule, active = well fitted curve in the direction sought with a large enough effect; inconclusive = small, poorly fitted or top-dose-only effect, or another doubt; inactive = no such curve, though single readings can be large; an effect the other way counts as inactive or inconclusive. Unless noted, % is scaled to controls: 0 for no effect and ±100 for the full control effect.

SMILES | 15-hLO-2 inh | IMPase Li cell | HPGD inh | ALOX12 inhib | PNC inhibitor | IMPase cell inh
CCOc1cccc(-c2nnc(SCC(=O)Nc3ccc(OC)c(OC)c3)n2N)c1 | 10% | 1%[38.3 µM] | -3% | 1% | -108* | 0
Cc1csc(/C(=N\O)c2csc(C)n2)n1 | 3% | 2%[38.3 µM] | -10% | -6% | -100* | -5
Cc1ccc(-c2csc(NC(=O)C3CCN(S(=O)(=O)c4cccs4)CC3)n2)cc1 | . | 9% | -1% | -1% | 1 | .
NS(=O)(=O)c1cnccc1Nc1ccc(Cl)c(Cl)c1 | . | -1% | -10% | 3% | -26 | .
COc1ccccc1-c1ccc2ncnc(N(C)C)c2c1 | 13% | 20% | 14µM* | -1% | . | .
Clc1ccc(/C=N/Nc2nn[nH]n2)cc1 | . | 7% | -11% | -2% | -100* | -22
O=C(Nc1ccc(Nc2ccccc2)cc1)C(Cl)Cl | . | 10% | 22µM* | -2% | -91* | .
CSCC[C@H](NC(=O)c1nn(C)c(=O)c2ccccc12)c1nc2ccccc2[nH]1 | 4% | -5%[38.3 µM] | -4% | 0% | -11 | 8
Cc1c(Br)c([N+](=O)[O-])nn1CCCC(=O)Nc1sc2c(c1C#N)CCC2 | . | 5% | 13µM* | 1% | ? | .
CCC1=C2CC[C@H]3C(=O)N(CC)C(=O)[C@H]3[C@H]2[C@@]2(C)C(=NCC(=O)OC)OC(=O)N2C1=O | 6% | -1% | -2% | 1% | . | .
COc1cccc2c1OCC/C2=N\NC(=O)C(C)Oc1ccc([N+](=O)[O-])cc1 (stereo not drawn) | . | 10% | . | . | . | .
COC(=O)c1sccc1NC(=O)COc1ccc(Cl)cc1Cl | . | -21% | -14% | -6% | 53 | 3
CCn1c(SCC(=O)N2CCCCC2)nc(O)cc1=O | 6% | -2%[38.3 µM] | 0.28µM* | 3% | 35 | -1
Cc1[nH]n(C(N)=S)c(=O)c1N=Nc1ccc(S(=O)(=O)N2CCCCCC2)cc1 | -10% | 10%[38.3 µM] | 16µM* | ? | 15 | -1
CCOC(=O)CSc1nnc(-c2cc(OC)c(OC)c(OC)c2)o1 | . | 6% | . | . | . | .
Cn1c(SCC(=O)NCCN2C(=O)CSC2=O)nnc1-c1ccccc1 | . | -3% | 3% | 2% | -82* | .
CCOC(=O)C1C(=O)NC(SCC(=O)Nc2nccs2)=C(C#N)C1c1ccccc1OCC (stereo not drawn) | . | 3% | 13µM* | 1% | 201 | 2
CC1=CC(c2ccccc2)n2nc(N3C(=O)CCC3=O)nc2N1 (stereo not drawn) | . | 5% | ? | 1% | -94* | ?
COCCn1c(=S)[nH]c2cc(C(=O)N3CCc4ccccc4C3)ccc2c1=O | . | 2% | . | . | . | .
CC1C/C(=C/c2ccco2)C(=O)/C(=C/c2ccco2)C1 (stereo not drawn) | . | 11% | -17% | -28% | 10 | .
Cc1ccc(SCCCCN2CCNCC2)cc1 | . | 4% | -7% | -3% | 17 | .
Cc1nc2scc(-c3cccs3)c2c(=O)n1CC(=O)O | 0% | 5%[38.3 µM] | -30% | 9% | -80* | -23
COC(=O)[C@@]1(Cc2ccccc2)[C@H]2c3cc(C(=O)N(C)C)n(Cc4cc(F)c(F)c(F)c4)c3C[C@H]2CN1C(=O)c1ccccc1 | 15% | 20% | -12% | 1% | . | .
CS(=O)(=O)N(CC(=O)N1CCCCCC1)Cc1ccc(Cl)cc1 | -7% | 7%[38.3 µM] | -2% | -3% | -107* | 0
COc1ccccc1N(CC(=O)Nc1cccnc1)S(=O)(=O)c1ccccc1 | -8% | 9%[38.3 µM] | 14µM* | -3% | 28 | 3
SMILES | 15-hLO-2 inh | IMPase Li cell | HPGD inh | ALOX12 inhib | PNC inhibitor | IMPase cell inh
O=C(COc1cccc(NC(=O)c2ccccc2)c1)c1ccccc1 | . | 12% | . | . | . | .
S=c1[nH]nc(COc2ccccc2)n1C1CCCCC1 | -25% | 32%[38.3 µM] | 22µM* | -12% | -6 | -8
COc1ccc(-c2nc3cnc(N4CCOCC4)nc3n(Cc3cccs3)c2=O)cc1 | 0% | 2µM* | . | . | . | .
Cc1cc(Br)cnc1NC(=S)Nc1ccc(F)cc1F | . | 7% | . | . | . | .
COC(=O)c1ccccc1NC(=O)CSCC(=O)Nc1ccc(F)cc1 | 8% | 9%[38.3 µM] | -6% | -3% | 14 | 2
C=CCN1C(c2ccc(OCC)cc2)=CS/C1=C(\C#N)c1nnc2n1CCCCC2 | 5% | 33%[38.3 µM] | 28µM* | 3% | ? | 0
COc1ccccc1C(=O)N(NC(=O)Oc1ccccc1)C(C)(C)C | . | -3% | -2% | -1% | 26 | .
FC(F)(F)c1ccc2c(c1)[nH]c(=S)n2C1CC1 | . | -3% | . | . | . | .
CC(C)C[C@@H](CC(=O)N[C@H](CC(=O)N[C@@H]1CCNC[C@H]1C(=O)N[C@H](CC(=O)N[C@@H](CCC(=O)O)CC(=O)O)Cc1ccccc1)C(C)C)NC(=O)[C@@H]1CCCC[C@H]1N | . | 4% | 0% | -5% | . | .
CC(C)OC(=O)C1CC(C)(O)C(=O)C(C(=O)OC(C)C)C1c1ccc([N+](=O)[O-])cc1 (stereo not drawn) | . | 9% | . | . | . | .
CC1(C)CCC[C@@](C)([C@H]2CC[C@]3(C)[C@@H]2[C@H](O)C[C@@H]2[C@@]4(C)CC[C@H](O)C(C)(C)[C@@H]4[C@@H](O)C[C@]23C)O1 | 12%[0.0915 µM] | 20% | -5% | 3%[0.00818 µM] | . | .
CC(=O)CCc1c(C)c2cccc(C)c2[nH]c1=O | -4% | 7%[38.3 µM] | ? | -1% | 28 | -6
COc1ccc(S(=O)(=O)N(CC(=O)Nc2ccc3c(c2)OCO3)c2ccccc2OC)cc1 | -12% | 12%[38.3 µM] | 16µM* | -5% | 24 | 7
CC(=O)Nc1ccc(NC(=O)c2ccccc2Sc2ccc([N+](=O)[O-])cc2Cl)cc1 | . | 3% | -17% | -3% | -80* | -7
CC1(C)CC(NC(=O)c2coc(=O)c(Br)c2)CC(C)(C)N1 | 3% | -9%[38.3 µM] | -14% | -3% | -100* | -5
Fc1ccc(-n2[nH]nnc2=S)cc1N1CCCC1 | ? | -18%[38.3 µM] | 18µM* | -23% | -19 | 10
COc1ccc(C(=O)CSc2n[nH]c(C)n2)cc1[N+](=O)[O-] | . | 4% | . | . | . | .
COc1ccc(-n2nnc3c(SCC(=O)NCc4ccco4)ncnc32)cc1 | -28% | 1%[38.3 µM] | 28µM* | -5% | 2 | 0
CCNC(=S)Nc1ccccc1-c1ccccc1 | . | -1% | -6% | -3% | 4 | .
Cc1ccc(-c2nc(S(=O)(=O)c3ccc(F)cc3)c(SCC(=O)NCC3CCCO3)o2)cc1 (stereo not drawn) | . | 12% | -22% | 12% | 23 | -3
Cc1ccccc1NC(=O)c1c(C)[nH]c(=S)c(C#N)c1-c1ccco1 | . | 0% | -19% | -5% | 10 | 13
COc1ccc(O)c(/C=N/c2sc(C)c(C)c2C#N)c1 | -10% | 17%[38.3 µM] | 25µM* | 5% | 30 | 10
CC(C)OCCCNc1ncnc2c1[nH]c1ccccc12 | 27% | 32%[38.3 µM] | -28% | 0% | -97* | 11
CCOc1nc(-c2ccccc2)ccc1-c1noc(-c2ccco2)n1 | . | 5% | ? | -2% | -100* | -7
Cc1ccccc1NC(=O)C1CCN(c2cc(-c3ccccc3)nc3ncnn23)CC1 | . | 8.9µM* | ? | 2% | -114* | -9
CC(=O)Nc1ccc(S(=O)(=O)Oc2ccc3c(c2)C(C)=CC(C)(C)N3)cc1 | . | 12% | -28% | -6% | -109* | .
